In PubChem BioAssay (NCATS):
Results filed as inconclusive are left out. Entries that show only a call come without a potency. Activity calls are given as the source filed them. Calls follow the shape of the dose curve; as a rule, active = well fitted curve in the direction sought with a large enough effect; inconclusive = small, poorly fitted or top-dose-only effect, or another doubt; inactive = no such curve, though single readings can be large; an effect the other way counts as inactive or inconclusive.

Legend:
[1] = biological target: Cytochrome P450 3A4 (Homo sapiens) (UniProt P08684); assay: qHTS Assay for Inhibitors and Substrates of Cytochrome P450 3A4 (AID 884); also: nearly all actives have a fitted effect of over 50% in size; also: potency is read from the fitted curve at half-maximal effect
In short: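 Luminescent readout of luciferin produced by CYP3A4 (20 nM) dealkylation of Luciferin-PPXE, 25 uM (its KM). NADPH-driven reaction ran 60 min at RT after 10 min compound preincubation; data scaled to 57 uM ketoconazole as 100% inhibition.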

[2] = biological target: DNA dC->dU-editing enzyme APOBEC-3G (Homo sapiens) (UniProt Q9HC16); assay: qHTS for inhibitors of Vif-A3G interactions: Validation (AID 588379)
In short: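 Yellow fluorescence (Ex 488, Em 500-530) of Vif-coexpressing HeLa A3G-eYFP cells, scanned by Acumen cytometer, reports blocked A3G degradation. Cells plated at 700/well overnight at 37 deg C before compound addition, then a further overnight compound incubation at 37 deg C.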

[3] = biological target: Cytochrome P450 3A4 (Homo sapiens) (UniProt P08684); assay: qHTS Assay for Activators of Cytochrome P450 3A4 (AID 885); also: nearly all actives have a fitted effect of over 65% in size
In short: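 Luminescent readout of luciferin formed from 25 uM Luciferin-PPXE (KM level) by 20 nM CYP3A4 in 200 mM KPO4, with 60 min NADPH-driven reaction at room temperature after 10 min compound exposure. Ketoconazole (57 uM) defined 100% inhibition.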

[4] = biological target: Luciferin 4-monooxygenase (Photinus pyralis) (UniProt P08659); assay: Biochemical firefly luciferase enzyme assay for NPC (AID 624030);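 also: purified P. pyralis luciferase at 10 nM with luciferin and ATP substrate; series mostly up to about 59 µM; nearly all actives have a fitted effect of over 70% in size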
In short: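 Counter-screen for direct inhibition of the luciferase enzyme by approved-drug library compounds, run at 10 nM enzyme in 50 mM Tris acetate (final). Luminescence was read within 5 min of enzyme-buffer addition and normalized to PTC124 versus DMSO (0%).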

Chain of Cytochrome P450 3A4 (Homo sapiens) (P08684 whole entry, looked up): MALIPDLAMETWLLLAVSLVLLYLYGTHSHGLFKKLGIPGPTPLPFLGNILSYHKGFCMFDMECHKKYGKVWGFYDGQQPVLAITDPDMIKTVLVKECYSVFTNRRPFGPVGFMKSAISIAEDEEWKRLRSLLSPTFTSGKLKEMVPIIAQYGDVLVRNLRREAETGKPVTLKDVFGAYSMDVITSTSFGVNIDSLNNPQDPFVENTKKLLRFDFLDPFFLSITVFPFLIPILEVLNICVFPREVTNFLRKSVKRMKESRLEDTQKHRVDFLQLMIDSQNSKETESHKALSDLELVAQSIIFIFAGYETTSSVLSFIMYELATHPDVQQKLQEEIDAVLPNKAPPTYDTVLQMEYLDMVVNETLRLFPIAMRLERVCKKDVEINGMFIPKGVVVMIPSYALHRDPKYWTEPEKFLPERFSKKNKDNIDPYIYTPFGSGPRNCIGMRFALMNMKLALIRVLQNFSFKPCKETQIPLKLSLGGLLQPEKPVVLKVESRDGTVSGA
Chain of DNA dC->dU-editing enzyme APOBEC-3G (Homo sapiens) (Q9HC16 whole entry, looked up): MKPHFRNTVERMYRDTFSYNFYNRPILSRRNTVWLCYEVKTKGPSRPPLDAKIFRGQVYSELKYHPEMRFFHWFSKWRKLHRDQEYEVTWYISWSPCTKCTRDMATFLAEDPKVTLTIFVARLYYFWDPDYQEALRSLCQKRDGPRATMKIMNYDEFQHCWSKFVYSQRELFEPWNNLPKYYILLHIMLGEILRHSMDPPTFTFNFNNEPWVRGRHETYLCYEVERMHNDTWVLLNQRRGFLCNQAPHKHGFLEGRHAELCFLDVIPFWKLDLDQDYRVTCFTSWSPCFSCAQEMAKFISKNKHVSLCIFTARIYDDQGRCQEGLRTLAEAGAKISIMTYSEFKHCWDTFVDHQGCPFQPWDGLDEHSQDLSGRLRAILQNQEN
Chain of Luciferin 4-monooxygenase (Photinus pyralis) (P08659 whole entry, looked up): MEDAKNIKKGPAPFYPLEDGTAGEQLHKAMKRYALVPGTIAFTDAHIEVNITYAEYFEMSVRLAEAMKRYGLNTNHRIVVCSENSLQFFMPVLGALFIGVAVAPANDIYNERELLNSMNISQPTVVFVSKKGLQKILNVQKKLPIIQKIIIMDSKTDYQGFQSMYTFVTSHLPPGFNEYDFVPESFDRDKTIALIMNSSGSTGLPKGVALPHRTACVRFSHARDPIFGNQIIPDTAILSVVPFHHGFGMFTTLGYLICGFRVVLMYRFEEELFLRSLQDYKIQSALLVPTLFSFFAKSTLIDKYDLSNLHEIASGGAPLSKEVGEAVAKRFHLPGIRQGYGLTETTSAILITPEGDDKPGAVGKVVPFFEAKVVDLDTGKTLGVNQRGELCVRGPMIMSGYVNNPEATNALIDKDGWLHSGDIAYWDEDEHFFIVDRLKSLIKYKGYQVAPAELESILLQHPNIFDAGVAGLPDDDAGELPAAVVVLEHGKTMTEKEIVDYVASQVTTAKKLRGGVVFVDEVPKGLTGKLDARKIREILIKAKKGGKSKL

SMILES | Potency [1] | Potency [2] | Potency [3] | Potency [4]
CNC(=O)Oc1ccc2c(c1)C1(C)CCN(C)C1N2C (stereo not given) | inactive | inactive |  | 
CC(C)=CCC/C(C)=C\COc1c2ccoc2cc2oc(=O)ccc12 | 0.794 µM (active) | inactive | inactive | 
Cc1cccc(-c2cc(=O)c3cc(C)ccc3o2)c1 | 3.98 µM (active) | inactive | inactive | 
C=C1C(=O)OC2C[C@@]3(C)CCCC(=C)[C@@H]3CC12 (stereo not given in full) | 10 µM (active) | inactive | inactive | 
C[C@@H]1O[C@@H](OC[C@H]2O[C@@H](Oc3c(-c4cccc(O)c4O)oc4cc(O)cc(O)c4c3=O)[C@H](O)[C@@H](O)[C@@H]2O)[C@H](O)[C@H](O)[C@H]1O | inactive | inactive |  | 
Clc1ccc2nc(-c3ccccc3)[nH]c2c1 | 12.6 µM (active) | inactive | inactive | 
COc1ccccc1-c1oc2ccccc2c(=O)c1O | 25.1 µM (active) | inactive | inactive | 
CC1(C)CC[C@]2(C(=O)O)CC[C@]3(C)C(=CCC4[C@@]5(C)CC[C@H](O)C(C)(C)C5[C@H](O)C[C@]43C)C2C1 (stereo not given in full) |  | inactive | inactive | 
O=c1cc(-c2cccc(O)c2)oc2cccc(O)c12 | 7.94 µM (active) | inactive |  | 
CC(=O)Oc1ccc(/C=C/C(=O)CC2OC(Oc3cc(OC(C)=O)c4c(c3)O[C@@H](c3ccc(OC(C)=O)cc3)CC4=O)C(OC(C)=O)C(OC(C)=O)C2OC(C)=O)cc1 (stereo not given in full) | inactive | inactive |  | 
COc1ccccc1CC(Cc1nc2ccccc2[nH]1)c1nc2ccccc2[nH]1 (stereo not given) | 1.58 µM (active) | inactive | inactive | 
COc1ccc(C(=O)C2C3C4COC(O4)C(=O)C3C3C=Cc4ccccc4N32)c(OC)c1 (stereo not given) | 31.6 µM (active) | inactive | inactive | 
O=C(/C=C/c1ccc(OCc2ccccc2)cc1)c1cccs1 | inactive | inactive |  | 
COc1ccc2c(c1OC)C(Cc1ccccc1)N1CCc3cc4c(cc3C1C2)OCO4 (stereo not given) | 1 µM (active) | inactive | inactive | 
O=C(O)[C@H]1[C@H]2C[C@H]3c4[nH]c5ccccc5c4CCN3C[C@@H]2CC[C@@H]1O |  | inactive | inactive | 
O=c1c(O)c(-c2ccc(O)c(O)c2)oc2c(OC[C@@H]3O[C@@H](O)[C@@H](O)[C@H](O)[C@H]3O)c(O)cc(O)c12 | inactive | inactive |  | 
CC(=O)Nc1ccc(-c2nc3ccc(Cl)cc3[nH]2)cc1 | inactive | inactive |  | 

SMILES | Potency [1] | Potency [2] | Potency [3] | Potency [4]
C[C@H]1[C@H](C)CC[C@]2(C(=O)O)CC[C@]3(C)C(=CCC4[C@@]5(C)C[C@@H](O)[C@H](O)[C@@](C)(CO)[C@@H]5CC[C@]43C)[C@H]12 (stereo not given in full) |  | inactive | inactive | 
O=c1cc(-c2ccccc2)oc2cc(O[C@@H]3O[C@H](CO)[C@@H](O)[C@H](O)[C@H]3O)c(O)c(O)c12 | inactive | inactive |  | 
CC12CCC3c4ccc(O)cc4CCC3C1CCC2=O (stereo not given) |  | inactive |  | inactive
COc1ccc(-c2coc3ccc(OC4OC(COC(C)=O)C(OC(C)=O)C(OC(C)=O)C4OC(C)=O)c(OC(C)=O)c3c2=O)cc1 (stereo not given) |  | inactive | inactive | 
CC(=O)OC1CCC2(C)C(CCC3(C)C2C(=O)C=C2C4CC(C)(C(=O)OCCN5CCCCC5)CCC4(C)CCC23C)C1(C)C (stereo not given) | inactive | inactive |  | 
CC[C@@H]1CN2CCc3cc(OC)c(OC)cc3[C@@H]2C[C@@H]1C[C@H]1NCCc2cc(OC)c(OC)cc21 |  | inactive | inactive | 
CC(=O)OCC1OC(Oc2cc(OC(C)=O)c3c(=O)cc(-c4ccc(OC(C)=O)c(OC(C)=O)c4)oc3c2)C(OC(C)=O)C(OC(C)=O)C1OC(C)=O (stereo not given) | 3.98 µM (active) | inactive | inactive | 
CC1CC2(C)Oc3ccccc3C3OCC1(COC(=O)Nc1ccccc1)C(C)C32 (stereo not given) | 10 µM (active) | inactive | inactive | 
Cc1ccc(CC(Cc2nc3ccccc3[nH]2)c2nc3ccccc3[nH]2)cc1 (stereo not given) | 1.26 µM (active) | inactive | inactive | 
COC(=O)CC[C@@H](C)[C@H]1CC[C@H]2[C@@H]3CC[C@@H]4C[C@H](O)CC[C@]4(C)[C@H]3C[C@H](O)[C@]12C | inactive | inactive |  | 
Cc1ccc(C(=O)[C@@H]2[C@H]3C4COC(O4)C(=O)[C@@H]3[C@H]3C=Cc4ccccc4N32)cc1 (stereo not given in full) | 25.1 µM (active) | inactive | inactive | 
COc1ccc(-c2coc3cc(OC4OC(CO)C(O)C(O)C4O)cc(O)c3c2=O)cc1 (stereo not given) | inactive | inactive |  | 
O=C(/C=C/c1ccc2c(c1)OCO2)c1cccs1 | 0.501 µM (active) | inactive | inactive | 
CC1(C)CC[C@]2(C(=O)O)CC[C@]3(C)C(=CCC4[C@@]5(C)CC[C@H](O)C(C)(C)[C@@H]5CC[C@]43C)C2C1 (stereo not given in full) | inactive | inactive |  | 
C=C1C(=O)O[C@@H]2C3OC3(C)CC/C=C(\C)CC[C@@H]12 (stereo not given in full) |  | inactive | inactive | 
CC(C)=CCC/C(C)=C/COc1c2occc2cc2ccc(=O)oc12 | 1.26 µM (active) | inactive | inactive | 
